Unmarked numbers belong to inactive results.
tested on: Plasmodium falciparum NF54-HGL (transmission to Anopheles stephensi); test: percentage of barcode signal found in uninfected mosquitoes (transmission-blocking activity); higher = stronger blocking of transmission to mosquito, active = 80 or more; settings: 10 µM; gametocyte preincubation time 24 h; readout time post-feed 8 days
Method: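 The mixture was fed to Anopheles stephensi in 96-well plates as blood meals tagged with DNA-barcoded Asaia bacteria. Eight days later, mosquitoes were classed infected or uninfected by luminescence (mean + 5 SD of unfed controls). Barcodes were quantified by Luminex MagPlex-TAG in the pooled uninfected and infected Asaia cultures, background-corrected, and the score is % of barcode signal in uninfected mosquitoes = 100*Iu/(Iu+Ii).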

Structure (SMILES)	percentage of barcode signal found in uninfected mosquitoes
COc1ccc(C2(C(=O)Nc3ccc(Br)cc3)CCCC2)cc1	15.2%
CCOC(=O)NC(=O)c1ccsc1NC(=O)c1nc2ccccc2s1	-0.298%
COc1nc2ccc(Br)cc2cc1[C@@H](c1ccccc1)[C@@](O)(CCN(C)C)c1cccc2ccccc12	-3.2%
O=C(NC1CC1)c1ccc(CSCc2ccccc2Cl)o1	36.9%
N=C(N)Nc1ccc(-c2ccc(-c3ccc(N=C(N)N)c(Cl)c3)o2)cc1Cl	101% (active)
COC(=O)Nc1nc2cc(C(=O)c3ccccc3)ccc2[nH]1	42.3%
COc1cc(C2=NCCN2)ccc1-n1cc(-c2cccc(C3=NCCN3)c2)nn1	46.2%
CC(C)N=c1cc2n(-c3ccc(Cl)cc3)c3ccccc3nc-2cc1Nc1ccc(Cl)cc1	99.3% (active)
Cc1cc(NC(=O)c2ccc(S(=O)(=O)N(Cc3ccccc3)C(C)C)cc2)no1	35.4%
Cc1cc2nc(NC(=O)C(C)(C)C)nc(Cl)c2n1Cc1ccc(Cl)cc1	79.6%
COc1ccc(-c2cc(NC(=O)c3ccc(F)cc3Cl)ccc2OC)cc1	-1.77%
COc1ccc(OC)c(NCc2ccc3nc(N)nc(N)c3c2Cl)c1	94.7% (active)
O=C(C1CCN(c2nnnn2-c2ccccc2)CC1)N1CCc2ccccc2C1	46.7%
CC(=O)Nc1ccc(NC(=O)c2cc(-c3cc(Cl)ccc3O)[nH]n2)cc1	27.4%
Cc1nn2c(=O)c3c([nH]c2c1-c1ccc(Cl)cc1)CCCC3	40.4%
CCN(CC)CCCCCCNc1cc(OC)cc2c(C)ccnc12	55.8%
N=C(N)c1ccc(OCCCCCOc2ccc(C(=N)N)cc2)cc1	77.2%
CNc1snc(C)c1C(=O)NCCOc1ccc(OC)cc1	25.3%
O=C(Nc1ccnc(-c2cccnc2)n1)c1cc(C(F)(F)F)cc(C(F)(F)F)c1	46.9%
Cc1cc2ccccc2n1CC(=O)N1CC(C(=O)N2CCCCC2)Oc2ccccc21 (stereo not given)	34.8%
CC1=NN(c2nc3ccccc3s2)C(=O)C1Cc1cccc2ccccc12 (stereo not given)	0.165%
N#Cc1ccc(-c2ccc(OCC(N)=O)cc2)cc1	-1.66%
COc1ccc(Cl)cc1NC(=O)CN(C)C(=O)c1cnn(-c2ccccc2)n1	64.6%
NCC(=O)N1CCn2c(nc(-c3ccccc3)c2Nc2ccc3c(c2)OCO3)C1	80.9% (active)

same assay, conditions: 20 µM; gametocyte preincubation time 24 h; readout time post-feed 8 days

Structure (SMILES)	percentage of barcode signal found in uninfected mosquitoes
CC(=O)N1CCN(c2ccc(Oc3ccc(Cl)cc3O)cc2)CC1	23.4%
Cc1cc(NCCc2ccccc2)nc(NC(=N)Nc2ccc(Cl)cc2)n1	75.8%
Nc1nc2ccc(-c3cncc(Oc4ccc(F)cc4)c3)cc2[nH]1	99.4% (active)
COc1cc(CN2CCC3(C=Cc4ccccc43)CC2)cc2c1OCO2	0.609%
Cc1[nH]c2cc(F)cc(F)c2c(=O)c1-c1ccc(Oc2ccc(OC(F)(F)F)cc2)cc1	78.3%
Cc1cccc(-c2nc(Nc3ccncn3)c3sccc3n2)n1	91.4% (active)
COc1ccc(C2=NCCN2)cc1-c1cn(-c2cccc(C3=NCCN3)c2)nn1	16.8%
CCN(CC)CCCN1CCN(C(=O)c2cccc(-c3noc(C(F)(F)F)n3)c2)CC1	64.3%
Nc1ncc(-c2cn[nH]c2)cc1-c1nc2cc(Cl)cnc2[nH]1	48.9%
Cc1cc(O)nc(-n2nc(C)cc2C)n1	70.1%
COc1ccc(N(CCc2cccc(C)n2)C(C)=O)cc1	0.592%
CC(c1cc(Cl)cc(Cl)c1)N(C)c1ncc2c(N)nc(N)nc2n1 (stereo not given)	0.441%
CC(C)(C)n1nc(Cc2cccc3ccccc23)c2c(N)ncnc21	0.0299%
CCCCOC(=O)Nc1cc2nc(C3CCCCC3)[nH]c2cc1N1CCCC1	33.9%
CNCCC(Oc1ccc(C(F)(F)F)cc1)c1ccccc1 (stereo not given)	27.5%
O=C(Nc1ccccc1)c1ccc(-c2cc3ccncc3cc2OC2CCNCC2)s1	82.7% (active)
